The results in this text go back to the supplement of paper PMC7156485.

± gives the standard deviation of the averaged measurements.

Common to all, as to details: concentration: 10 µM; 24 h
For assay [1], the system named is HCC1569. The experiment in a line: cell number relative to DMSO (% of DMSO); higher = more cells (less growth inhibition / toxicity). In a few lines:
(§1)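 Cells were seeded at 800 per well in 384-well plates with RPMI containing 10% FBS; both HCC1569 and TDF lines were used. Compounds were added at 10 µM for 24 h at 37 °C, in triplicate, before fixation in 3.7% formaldehyde and staining with a rabbit anti-H1.0 antibody, an AlexaFluor 647 secondary and DAPI. H1.0 nuclear intensity or cell number is reported as percent of the plate control using the median of replicates, and HCC1569 values were smoothed for positional effects.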

Assay [2] concerns TDF. The description is as above. In a few lines: as §1
For assay [3], the system named is TDF. The experiment in a line: H1.0 immunofluorescence intensity relative to DMSO (% of DMSO); higher = stronger H1.0 induction, active = 120 or more. In a few lines: as §1
For assay [4], the system named is HCC1569. Nature of the assay: H1.0 immunofluorescence intensity relative to DMSO (% of DMSO); higher = stronger H1.0 induction, active = 140 or more. In a few lines: as §1
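For H1.0 immunofluorescence intensity relative to DMSO in this document: TDF is a line of transformed human dermal fibroblasts of mesenchymal origin.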
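For cell number relative to DMSO in this document: TDF denotes transformed human dermal fibroblasts of mesenchymal origin.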

`Cl.O=C(CNC(=O)c1cccc(C(F)(F)F)c1)N[C@@H]1CCN(Cc2ccc(Cl)cc2)C1`: the cell number in the assay with HCC1569 [1] was 89.9; in the assay with TDF [2], 96.8. The H1.0 immunofluorescence intensity in the assay with TDF [3] was 89.1 (inactive); in the assay on HCC1569 [4], 134 (inactive).

Regarding `COc1cc2c(cc1OC)C(=O)C(CC1CCN(Cc3ccccc3)CC1)C2.Cl.Cl` (configuration not stated) [Donepezil.HCl], the cell number in the assay with HCC1569 [1] amounted to 101; in the assay on TDF [2], 114. For the same molecule, the results for the H1.0 immunofluorescence intensity in the assay with TDF [3] and with HCC1569 [4] were 95.8 (inactive) and 105 (inactive), respectively.

In the case of `COc1c2c(nc3ccccc13)OC(C(C)(O)CO)C2` (configuration not stated) [Dubinidine], the cell number in the assay on HCC1569 [1] was found to be 102 ± 7.2; with TDF [2], 104 ± 5.6. Also, the H1.0 immunofluorescence intensity with TDF [3] is 96.1 (inactive); with HCC1569 [4], 106 (inactive).

As to `Cl.Nc1c2c(nc3ccccc13)CCCC2` [9-Amino-1,2,3,4-tetrahydroacridine hydrochloride], the figures for the cell number with HCC1569 [1] and in the assay with TDF [2] were 105 and 103, respectively. The H1.0 immunofluorescence intensity was 94.8 (inactive) in the assay on TDF [3] and 94.2 (inactive) with HCC1569 [4].

`NC(CO)C(=O)NNCc1ccc(O)c(O)c1O` (configuration not stated) [Benserazide]: the figures for the cell number with HCC1569 [1] and with TDF [2] were 95.2 and 82, respectively. Besides, the H1.0 immunofluorescence intensity in the assay with TDF [3] was 101 (inactive); with HCC1569 [4], 97.6 (inactive).

On to `CCCCCC(O)C=CC1C(O)CC2CC(=CCCCC(=O)O)CC21` (configuration not stated) [Carbacyclin], for which the cell number was 103 in the assay with HCC1569 [1] and 99.1 in the assay with TDF [2]. Also, the H1.0 immunofluorescence intensity in the assay on TDF [3] is 94.8 (inactive); in the assay with HCC1569 [4], 100 (inactive).

Regarding `CN(C)CCC=C1c2ccccc2Sc2ccc(Cl)cc21.Cl` [Chlorprothixene hydrochloride], the cell number in the assay with HCC1569 [1] came out at 90.2; with TDF [2] it was 106. The H1.0 immunofluorescence intensity in the assay on TDF [3] is 116 (inactive); with HCC1569 [4], 127 (inactive).

In the case of `CCCCCC=CCC(O)C=CC=CC=CC(O)CCCC(=O)O` [5(S),12(R)-DIHETE all trans], the cell number in the assay with HCC1569 [1] came out at 99.8; in the assay with TDF [2], 97. Further, the H1.0 immunofluorescence intensity with TDF [3] is 99.7 (inactive); with HCC1569 [4] it was 101 (inactive).
